Consider four molecules from PubChem BioAssay (EPA / NIEHS).

Records with an inconclusive call do not appear. Activity calls are given as the source filed them. Rule for the calls, unless noted: active = hit-call score of the fitted dose curve at least 0.9, where 1 is the maximum; inactive = score below 0.9.

What is called AC50 is the midpoint of the concentration-response curve, whichever way the signal moves.

For assay [1], the target named is Paired box protein Pax-6 (Homo sapiens) (UniProt P26367). As to the kind of experiment: ATG_Pax6_CIS: Attagene CIS-FACTORIAL HepG2 Assay for human Paired Box 6 (PAX6) (AID 2282956). To be noted: HepG2 CIS-FACTORIAL PAX6 reporter transcription, RNA readout; actives raise or lower the signal. The gist of the method:
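HepG2 cells transiently transfected with cis-promoter-driven multiplexed reporter units sensing endogenous transcription factor activity; 24 h chemical exposure. Reporter mRNA quantified by RT-PCR, 6-FAM labelling, HpaI digestion and capillary electrophoresis; bidirectional fit versus DMSO baseline.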

A short description of assay [2]: ATG_PXRE_CIS: Attagene CIS-FACTORIAL HepG2 Assay for human Pregnane X Receptor Element (PXRE) (AID 2282957). To be noted: HepG2 Attagene CIS-FACTORIAL PXRE reporter, mRNA; actives raise or lower the signal. In outline: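 Transfect HepG2 with MRTUs (cis promoter elements); dose chemical, incubate 24 h; isolate RNA, RT with oligo(dT), PCR, 6-FAM label, HpaI cut, CE. Gain/loss fit vs DMSO.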

Assay [3] is described as follows: ATG_PPRE_CIS: Attagene CIS-FACTORIAL HepG2 Assay for human Peroxisome Proliferator-activated Response Element (PPRE) (AID 2282958). As to conditions: HepG2 PPRE cis-element reporter, Attagene transcription factor profiling; actives raise or lower the signal. In outline: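 In this cell-based multiplex, a PPRE cis element drives a reporter sequence in transiently transfected HepG2 cells. Following 24 h treatment, labeled cDNA amplicons are sized and quantified by capillary electrophoresis, with DMSO defining baseline.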

Assay [4] deals with Transcription factor Sp1 (Homo sapiens) (UniProt P08047). As to the kind of experiment: ATG_Sp1_CIS: Attagene CIS-FACTORIAL HepG2 Assay for human Specificity Protein 1 (Sp1) (AID 2282961). To be noted: HepG2 Sp1 cis-reporter transcription, actives raise or lower the signal. The gist of the method: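 Cells: HepG2, transiently transfected with cis-regulated multiplexed reporters. Exposure: 24 h. Detection: reporter transcripts amplified, fluorescently labeled, restriction-digested and sized by capillary electrophoresis. Analysis: bidirectional fit relative to DMSO.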
Chain of Transcription factor Sp1 (Homo sapiens) (P08047 whole entry, looked up): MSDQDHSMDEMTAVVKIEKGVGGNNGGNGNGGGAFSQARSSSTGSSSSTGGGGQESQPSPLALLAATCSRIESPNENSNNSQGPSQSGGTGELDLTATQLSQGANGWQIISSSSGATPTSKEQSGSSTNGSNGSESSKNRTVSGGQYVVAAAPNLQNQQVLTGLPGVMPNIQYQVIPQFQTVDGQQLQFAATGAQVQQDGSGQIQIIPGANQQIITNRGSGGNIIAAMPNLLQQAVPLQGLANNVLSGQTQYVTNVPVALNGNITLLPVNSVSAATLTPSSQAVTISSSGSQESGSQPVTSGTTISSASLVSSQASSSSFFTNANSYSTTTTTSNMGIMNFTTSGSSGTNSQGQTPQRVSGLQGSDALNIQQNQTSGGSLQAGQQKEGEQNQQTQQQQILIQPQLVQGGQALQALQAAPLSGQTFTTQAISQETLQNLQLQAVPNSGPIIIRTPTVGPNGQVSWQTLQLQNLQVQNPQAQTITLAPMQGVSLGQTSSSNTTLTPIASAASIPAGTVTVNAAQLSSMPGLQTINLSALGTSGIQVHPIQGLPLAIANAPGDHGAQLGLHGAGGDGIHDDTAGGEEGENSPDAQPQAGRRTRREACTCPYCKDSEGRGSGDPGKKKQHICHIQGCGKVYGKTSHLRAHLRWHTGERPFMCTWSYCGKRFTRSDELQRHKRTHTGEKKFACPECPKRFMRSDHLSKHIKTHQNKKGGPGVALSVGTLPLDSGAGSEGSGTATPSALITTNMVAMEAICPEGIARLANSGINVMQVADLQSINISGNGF

The nature of assay [5]: ATG_SREBP_CIS: Attagene CIS-FACTORIAL HepG2 Assay for human Sterol Regulatory Element Binding (SREBP) (AID 2282962). To be noted: HepG2 Attagene cis-factorial SREBP reporter, mRNA; actives raise or lower the signal. In outline:
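HepG2 cells transiently transfected with multiplexed cis-promoter reporter units sensing endogenous transcription factors; reporter mRNA measured 24 h after dosing by RT-PCR, 6-FAM labeling, HpaI digestion and capillary electrophoresis. Bidirectional fit versus DMSO.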

In assay [6] the target is Signal transducer and activator of transcription 3 (Homo sapiens) (UniProt P40763). As to the kind of experiment: ATG_STAT3_CIS: Attagene CIS-FACTORIAL HepG2 Assay for human Signal Transducer and Activator of Transcription 3 (STAT3) (AID 2282963). As to conditions: HepG2, Attagene cis-factorial STAT3 reporter transcription; actives raise or lower the signal. In outline: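 After a 24 h compound incubation, total RNA from MRTU-transfected HepG2 cells was converted to cDNA and reporter sequences PCR-amplified, labelled and profiled by capillary electrophoresis. Gain and loss of signal were referenced to DMSO.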
Chain of Signal transducer and activator of transcription 3 (Homo sapiens) (P40763 whole entry, looked up): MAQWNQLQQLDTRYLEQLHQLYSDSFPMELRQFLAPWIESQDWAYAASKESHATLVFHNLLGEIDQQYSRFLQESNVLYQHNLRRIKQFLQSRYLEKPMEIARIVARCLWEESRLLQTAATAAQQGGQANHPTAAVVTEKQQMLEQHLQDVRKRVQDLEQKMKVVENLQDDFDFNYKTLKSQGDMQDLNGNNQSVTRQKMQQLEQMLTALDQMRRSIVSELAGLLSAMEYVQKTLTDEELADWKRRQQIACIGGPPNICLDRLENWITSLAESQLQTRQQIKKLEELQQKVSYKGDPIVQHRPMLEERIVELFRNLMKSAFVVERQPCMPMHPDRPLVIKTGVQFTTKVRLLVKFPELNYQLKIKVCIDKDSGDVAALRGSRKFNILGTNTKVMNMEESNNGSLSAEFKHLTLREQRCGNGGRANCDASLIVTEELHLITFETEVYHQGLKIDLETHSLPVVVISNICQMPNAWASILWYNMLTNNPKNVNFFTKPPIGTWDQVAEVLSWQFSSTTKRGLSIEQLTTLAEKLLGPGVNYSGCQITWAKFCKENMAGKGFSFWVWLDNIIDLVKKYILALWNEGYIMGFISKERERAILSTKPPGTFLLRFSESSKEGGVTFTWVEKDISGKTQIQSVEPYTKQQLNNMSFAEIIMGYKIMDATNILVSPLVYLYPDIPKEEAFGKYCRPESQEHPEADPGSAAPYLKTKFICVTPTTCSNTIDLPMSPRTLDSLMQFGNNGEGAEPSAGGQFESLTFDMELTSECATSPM

Assay [7] can be described thus: ATG_TA_CIS: Attagene CIS-FACTORIAL HepG2 Assay for human TA Basal Promoter (AID 2282964). As to conditions: HepG2 Attagene CIS-factorial TA basal promoter reporter; actives raise or lower the signal. The gist of the method: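 Steps: transfect HepG2 with MRTUs; dose 24 h; isolate RNA, DNase-treat, reverse-transcribe; PCR and FAM-label reporter cDNA; digest with HpaI 2h at 37 C; run capillary electrophoresis. Activity fitted both directions against DMSO.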

Assay [8] can be described thus: ATG_TCF_b_cat_CIS: Attagene CIS-FACTORIAL HepG2 Assay for human T-Cell-Factor with beta-catenin (TCF/b-cat) (AID 2282965). To be noted: HepG2 TCF/beta-catenin cis-reporter transcription, actives raise or lower the signal. In outline:
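Measured: reporter mRNA in HepG2 transiently transfected with cis-promoter reporter units, 24 h after chemical addition. Fitting was bidirectional, DMSO as negative control.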

Assay [9] can be described thus: ATG_TAL_CIS: Attagene CIS-FACTORIAL HepG2 Assay for human TAL Basal Promoter (AID 2282966).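 Note: background control endpoint measuring basal TAL promoter reporter mRNA not a specific factor.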 As to conditions: HepG2 Attagene cis-factorial TAL promoter reporter; actives raise or lower the signal. The gist of the method:
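Fluorescence of labelled reporter cDNA fragments, resolved by capillary electrophoresis, gave the readout. Human HepG2 liver cells carried transiently transfected cis-element reporter units and were treated for 24 hours; activity was fitted bidirectionally against DMSO.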

Assay [10] in a line: ATG_TGFb_CIS: Attagene CIS-FACTORIAL HepG2 Assay for human Transforming Growth Factor (TGF) (AID 2282967). To be noted: HepG2 Attagene CIS TGFb reporter, mRNA transcription; actives raise or lower the signal. In outline: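 Cells were dosed for 24 hours, after which total RNA was reverse-transcribed and reporter sequences amplified, labeled and sized by capillary electrophoresis. Activity was fitted in both directions against DMSO.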

Assay [11] can be described thus: ATG_VDRE_CIS: Attagene CIS-FACTORIAL HepG2 Assay for human Vitamin D Receptor Element (VDRE) (AID 2282968). As to conditions: HepG2 VDRE cis-reporter transcription, actives raise or lower the signal. In outline:
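In transiently transfected HepG2 liver cells, gain or loss of reporter mRNA after 24 h exposure is scored relative to DMSO, using fluorescence detection by capillary electrophoresis of RT-PCR products.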

Assay [12] concerns the target Steroid hormone receptor ERR1 (Homo sapiens) (UniProt P11474). As to the kind of experiment: ATG_ERRa_TRANS: Attagene TRANS-FACTORIAL HepG2 Assay for human Estrogen-Related Receptor alpha (ERRa) (AID 2282971; active = hit-call score of the fitted dose curve at least 0.9, where 1 is the maximum). To be noted: HepG2 Attagene TRANS reporter, ERRa transactivation. In outline: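 Reporter transcript induction was quantified by RT-PCR and capillary electrophoresis of FAM-labelled, HpaI-cut products after 24 h treatment of HepG2 cells carrying transiently transfected GAL4-UAS reporter units and an exogenous ERRa-Gal4 fusion; activity scored as increase over DMSO.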

The target in assay [13] is X-box-binding protein 1 (Homo sapiens) (UniProt P17861). As to the kind of experiment: ATG_Xbp1_CIS: Attagene CIS-FACTORIAL HepG2 Assay for human X-box Binding Protein 1 (XBP1) (AID 2282972). To be noted: HepG2 XBP1 cis-element reporter, Attagene multiplex; actives raise or lower the signal. In outline:
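HepG2 cells transiently transfected with multiple cis-element reporter units report endogenous TF activity; 24 h exposure, then reporter mRNA measured by RT-PCR, 6-FAM labelling, HpaI digestion and capillary electrophoresis. Bidirectional fitting versus DMSO.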

Assay [14] in a line: ATG_M_19_TRANS: Attagene TRANS-FACTORIAL HepG2 Assay for M19 Transcription Factor (Internal Marker) (AID 2282974; active = hit-call score of the fitted dose curve at least 0.9, where 1 is the maximum). To be noted: HepG2 Attagene TRANS-FACTORIAL M19 internal marker reporter. In outline: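 Reporter mRNA induction was measured in transfected HepG2 cells 24 h after dosing. Endpoint fitted upward relative to DMSO and serves as a background control within the multiplexed TRANS panel.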

In assay [15] the target is Estrogen-related receptor gamma (Homo sapiens) (UniProt P62508). As to the kind of experiment: ATG_ERRg_TRANS: Attagene TRANS-FACTORIAL HepG2 Assay for human Estrogen-Related Receptor gamma (ERRg) (AID 2282977; active = hit-call score of the fitted dose curve at least 0.9, where 1 is the maximum;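 note: hits increase reporter signal over DMSO so potencies reflect activators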). To be noted: HepG2 Attagene TRANS reporter, ERRg transactivation. The gist of the method:
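HepG2 cells transiently transfected with multiplexed GAL4-UAS reporter units and chimeric NR-Gal4 constructs were exposed to test chemicals for 24 h. Reporter mRNA was measured by RT-PCR, 6-FAM primer extension, HpaI digestion and capillary electrophoresis; gain-of-signal versus DMSO.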

In assay [16] the target is Glucocorticoid receptor (Homo sapiens) (UniProt P04150). As to the kind of experiment: ATG_GR_TRANS: Attagene TRANS-FACTORIAL HepG2 Assay for human Glucocorticoid Receptor (GR) (AID 2282978; active = hit-call score of the fitted dose curve at least 0.9, where 1 is the maximum;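 note: activators score as hits since higher reporter transcript over DMSO is fitted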). To be noted: HepG2 Attagene TRANS GR reporter, mRNA transcription. The gist of the method:
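Reporter transcript levels, detected by fluorescence after RT-PCR and capillary electrophoresis, served as the endpoint. HepG2 cells bearing transfected GAL4-UAS reporters responsive to NR-GAL4 chimeras were incubated with compound 24 h; DMSO defined baseline.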

Assay [17] can be described thus: ATG_RORE_CIS: Attagene CIS-FACTORIAL HepG2 Assay for human RAR-related Orphan Receptor Element (RORE) (AID 2282959). As to conditions: HepG2 Attagene cis-factorial RORE reporter, mRNA; actives raise or lower the signal. The gist of the method: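 Endogenous factor activity at a cis response element is read as reporter transcript levels in HepG2 cells, 24 h post-dose. Transcripts are quantified by RT-PCR with capillary electrophoresis, and data fitted in both directions against DMSO.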

Assay [18] is described as follows: ATG_GAL4_TRANS: Attagene TRANS-FACTORIAL HepG2 Assay for GAL4 (Internal Marker) (AID 2282976; active = hit-call score of the fitted dose curve at least 0.9, where 1 is the maximum). To be noted: HepG2 Attagene TRANS GAL4 internal marker reporter. The gist of the method: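 First, HepG2 cells were transfected with reporter units under GAL4-UAS control. Next, they were treated with chemical for 24 h. Finally, RNA was reverse-transcribed, PCR-amplified, FAM-labelled and resolved by capillary electrophoresis, with induction scored against DMSO.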

For assay [19], the target named is Nuclear receptor subfamily 1 group I member 3 (Homo sapiens) (UniProt Q14994). As to the kind of experiment: ATG_CAR_TRANS: Attagene TRANS-FACTORIAL HepG2 Assay for human Constitutive Androstane Receptor (CAR) (AID 2282969; active = hit-call score of the fitted dose curve at least 0.9, where 1 is the maximum;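 note: activators raise reporter mRNA above DMSO so AC50 marks induction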). To be noted: HepG2 Attagene TRANS-FACTORIAL CAR reporter. The gist of the method: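 Readout is reporter mRNA induction, quantified by fluorescent primer extension and capillary electrophoresis after RT-PCR. Cells were HepG2 transiently carrying chimeric NR-Gal4 constructs with GAL4-UAS reporters, treated for 24 h; activity scored upward from DMSO.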
Chain of Nuclear receptor subfamily 1 group I member 3 (Homo sapiens) (Q14994 whole entry, looked up, the tested form may be a part): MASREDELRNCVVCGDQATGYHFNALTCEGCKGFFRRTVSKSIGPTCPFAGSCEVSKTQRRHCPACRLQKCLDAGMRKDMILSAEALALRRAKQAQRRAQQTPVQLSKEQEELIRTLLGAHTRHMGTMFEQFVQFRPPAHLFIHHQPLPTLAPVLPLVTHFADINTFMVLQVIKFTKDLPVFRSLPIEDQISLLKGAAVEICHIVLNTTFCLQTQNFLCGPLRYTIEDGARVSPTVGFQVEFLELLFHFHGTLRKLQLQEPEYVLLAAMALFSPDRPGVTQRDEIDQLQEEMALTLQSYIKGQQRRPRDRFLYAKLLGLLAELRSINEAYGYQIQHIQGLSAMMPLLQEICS

Assay [20] can be described thus: ATG_Sox_CIS: Attagene CIS-FACTORIAL HepG2 Assay for human SRY-box transcription factor (SOX) (AID 2282960). As to conditions: HepG2 Attagene cis-factorial SOX reporter, mRNA; actives raise or lower the signal. The gist of the method:
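Measures mRNA induction of a SOX1-associated reporter in HepG2 after 24 h dosing. Fluorescently labelled RT-PCR fragments are separated by capillary electrophoresis, and gain or loss relative to DMSO control is fitted.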

Chain of X-box-binding protein 1 (Homo sapiens) (P17861 whole entry, looked up): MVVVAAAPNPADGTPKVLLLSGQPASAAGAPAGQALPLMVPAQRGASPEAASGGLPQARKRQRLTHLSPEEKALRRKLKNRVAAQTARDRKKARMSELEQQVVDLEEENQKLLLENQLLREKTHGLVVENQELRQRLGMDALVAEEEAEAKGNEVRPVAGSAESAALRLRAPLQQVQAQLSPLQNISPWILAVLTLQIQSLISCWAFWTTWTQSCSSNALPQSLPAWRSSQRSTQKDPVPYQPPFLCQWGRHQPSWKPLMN
Chain of Paired box protein Pax-6 (Homo sapiens) (P26367 whole entry, looked up): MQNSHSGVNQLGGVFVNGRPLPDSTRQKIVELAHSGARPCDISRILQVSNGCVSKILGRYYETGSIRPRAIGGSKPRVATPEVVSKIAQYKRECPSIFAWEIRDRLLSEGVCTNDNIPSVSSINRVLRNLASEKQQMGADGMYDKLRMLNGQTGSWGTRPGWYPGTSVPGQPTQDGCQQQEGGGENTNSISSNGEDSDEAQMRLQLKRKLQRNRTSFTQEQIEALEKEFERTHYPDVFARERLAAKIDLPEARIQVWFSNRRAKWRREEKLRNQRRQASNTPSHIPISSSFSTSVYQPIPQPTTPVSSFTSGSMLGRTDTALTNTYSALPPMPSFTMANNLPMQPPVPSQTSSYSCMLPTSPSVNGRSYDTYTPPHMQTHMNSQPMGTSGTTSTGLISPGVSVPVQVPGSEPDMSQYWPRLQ
Chain of Estrogen-related receptor gamma (Homo sapiens) (P62508 whole entry, looked up, the tested form may be a part): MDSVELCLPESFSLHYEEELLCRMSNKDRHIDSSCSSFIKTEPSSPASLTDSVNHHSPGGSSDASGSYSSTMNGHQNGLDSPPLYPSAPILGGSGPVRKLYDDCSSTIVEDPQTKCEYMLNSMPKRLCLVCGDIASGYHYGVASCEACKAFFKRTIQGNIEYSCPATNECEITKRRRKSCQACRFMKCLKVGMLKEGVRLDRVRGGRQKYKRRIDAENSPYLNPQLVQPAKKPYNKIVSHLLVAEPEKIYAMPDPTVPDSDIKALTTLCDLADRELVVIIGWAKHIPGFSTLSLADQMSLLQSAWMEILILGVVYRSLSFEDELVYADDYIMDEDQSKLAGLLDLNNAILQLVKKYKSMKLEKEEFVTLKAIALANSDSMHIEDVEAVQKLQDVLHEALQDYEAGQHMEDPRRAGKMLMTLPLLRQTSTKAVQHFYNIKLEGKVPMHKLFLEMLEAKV
Chain of Glucocorticoid receptor (Homo sapiens) (P04150 whole entry, looked up, the tested form may be a part): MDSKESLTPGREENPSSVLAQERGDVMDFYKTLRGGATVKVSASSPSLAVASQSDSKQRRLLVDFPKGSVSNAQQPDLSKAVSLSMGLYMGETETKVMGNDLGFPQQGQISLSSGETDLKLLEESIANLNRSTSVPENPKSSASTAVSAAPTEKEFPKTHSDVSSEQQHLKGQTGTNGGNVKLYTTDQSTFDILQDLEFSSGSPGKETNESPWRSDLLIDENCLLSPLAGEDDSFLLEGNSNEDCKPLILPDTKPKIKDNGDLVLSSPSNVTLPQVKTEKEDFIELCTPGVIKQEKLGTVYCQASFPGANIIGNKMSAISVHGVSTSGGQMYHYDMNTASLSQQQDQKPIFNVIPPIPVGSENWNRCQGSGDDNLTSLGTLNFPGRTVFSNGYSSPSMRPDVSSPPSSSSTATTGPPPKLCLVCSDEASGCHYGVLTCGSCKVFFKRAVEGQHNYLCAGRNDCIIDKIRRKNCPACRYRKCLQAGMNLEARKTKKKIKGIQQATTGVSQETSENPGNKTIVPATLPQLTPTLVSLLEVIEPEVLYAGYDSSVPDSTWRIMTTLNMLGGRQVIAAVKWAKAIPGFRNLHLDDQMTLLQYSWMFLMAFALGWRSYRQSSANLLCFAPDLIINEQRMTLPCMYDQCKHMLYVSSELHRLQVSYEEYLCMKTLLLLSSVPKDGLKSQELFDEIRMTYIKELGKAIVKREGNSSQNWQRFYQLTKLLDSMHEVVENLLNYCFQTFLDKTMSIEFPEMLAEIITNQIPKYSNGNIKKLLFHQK
Chain of Steroid hormone receptor ERR1 (Homo sapiens) (P11474 whole entry, looked up, the tested form may be a part): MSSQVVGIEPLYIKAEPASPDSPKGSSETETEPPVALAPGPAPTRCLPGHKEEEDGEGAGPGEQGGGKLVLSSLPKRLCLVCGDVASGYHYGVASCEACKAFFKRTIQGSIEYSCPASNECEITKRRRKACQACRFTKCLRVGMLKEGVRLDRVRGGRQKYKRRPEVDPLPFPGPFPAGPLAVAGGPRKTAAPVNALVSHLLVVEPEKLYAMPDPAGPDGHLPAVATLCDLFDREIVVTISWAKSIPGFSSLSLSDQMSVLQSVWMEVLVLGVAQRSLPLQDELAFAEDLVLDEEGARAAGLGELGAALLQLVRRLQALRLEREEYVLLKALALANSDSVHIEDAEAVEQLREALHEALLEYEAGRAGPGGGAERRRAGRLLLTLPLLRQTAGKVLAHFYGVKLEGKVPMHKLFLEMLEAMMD

Take `CCOC(=O)c1ccc(C2CCC(NC[C@H](O)COc3ccc(O)c(NS(C)(=O)=O)c3)CC2)cc1` (some centres not stated): the AC50 in assay [1] is 46.5 µM (active); in [3] it was 57.5 µM (active); in assay [8] it was 48.3 µM (active); in [11], 48.5 µM (active); in [13] it was 54.4 µM (active). Moreover, the result in assay [2], in [4], in [5], in [6], in assay [7] and in assay [9] was inactive. Also, the call in assay [10], in [12], in [14], in assay [15] and in assay [16] was inactive.

In the case of `COc1ccc2sc(C(=O)Nc3nnn[nH]3)c(OC(C)C)c2c1`, the AC50 in assay [1] is 129 µM (active); in [3], 12.3 µM (active); in assay [17] it was 149 µM (active); in assay [5], 39.7 µM (active); in assay [7], 70.7 µM (active); in assay [9], 130 µM (active). Also, the values for the AC50 in assay [11] and in [13] were 157 µM (active) and 156 µM (active), respectively. Further, the molecule was called inactive in [2], in [4], in assay [6], in assay [8], in assay [10] and in [18]. The molecule was classed as inactive in [15] and in assay [16].

With `Cc1c(-c2cccnc2)c2ccccc2n1CCCCC(=O)O`, the molecule was called inactive in assay [1], in assay [2], in assay [17], in [4], in assay [5] and in [6]. The outcome in assay [7], in assay [8], in [9], in [10], in assay [11] and in assay [19] was inactive. Further, the outcome in assay [13] and in assay [14] was inactive. The AC50 in assay [3] is 5.71 µM (active).

For the molecule `CC(=O)OCCC(C)C`, the outcome in [1], in assay [2], in assay [3], in assay [17], in assay [20] and in assay [4] was inactive. Further, the call in [5], in assay [6], in assay [7], in assay [8], in assay [9] and in assay [10] was inactive. For the same molecule, the outcome in assay [12], in assay [13] and in assay [18] was inactive.
